GCN5L2 inh: qHTS Assay for Inhibitors of GCN5L2; Histone acetyltransferase KAT2A (Homo sapiens), Q92830; GCN5L2 HAT assay, ThioGlo1 CoA-SH fluorescence; Potency, µM (series often up to 58.9 µM), actives largely listed as inhibitors; hit rate 0.21% among 390,000; AID 504327, 2011
Target sequence (Q92830 whole entry, looked up): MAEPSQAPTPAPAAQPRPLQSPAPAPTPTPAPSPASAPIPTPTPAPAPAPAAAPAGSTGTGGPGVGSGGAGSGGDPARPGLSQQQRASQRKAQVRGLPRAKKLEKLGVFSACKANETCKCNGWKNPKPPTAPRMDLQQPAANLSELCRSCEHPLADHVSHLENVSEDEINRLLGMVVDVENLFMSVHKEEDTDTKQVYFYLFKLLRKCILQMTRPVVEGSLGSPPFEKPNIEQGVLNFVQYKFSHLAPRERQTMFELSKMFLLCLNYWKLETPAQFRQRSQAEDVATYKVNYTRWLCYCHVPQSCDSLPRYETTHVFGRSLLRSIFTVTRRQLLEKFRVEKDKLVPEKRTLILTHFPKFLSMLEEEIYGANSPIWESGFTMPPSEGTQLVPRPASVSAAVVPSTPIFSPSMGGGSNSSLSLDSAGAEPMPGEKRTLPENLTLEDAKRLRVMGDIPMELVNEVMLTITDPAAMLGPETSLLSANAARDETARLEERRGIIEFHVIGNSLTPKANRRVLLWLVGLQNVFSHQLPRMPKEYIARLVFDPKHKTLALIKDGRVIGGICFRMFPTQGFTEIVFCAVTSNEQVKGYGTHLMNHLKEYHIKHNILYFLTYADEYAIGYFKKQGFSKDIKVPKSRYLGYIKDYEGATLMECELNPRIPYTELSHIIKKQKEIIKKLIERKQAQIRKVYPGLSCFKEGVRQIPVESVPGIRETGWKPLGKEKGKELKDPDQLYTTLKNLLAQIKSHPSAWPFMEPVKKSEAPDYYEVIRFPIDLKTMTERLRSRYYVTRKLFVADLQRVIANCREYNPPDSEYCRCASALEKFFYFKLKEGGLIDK
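Fluorescence readout, Ex340nm/Em540nm: ThioGlo1 (50uM final) reacts with free CoA thiol released as 20nM GCN5L2 acetylates H3(1-25) peptide (75uM) using acetyl-CoA (70uM). Compound and enzyme sat 15 min beforehand; 20 min room-temperature reaction.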
TDP1 block: qHTS Assay for Inhibitors of Tyrosyl-DNA Phosphodiesterase (TDP1) | Tyrosyl-DNA phosphodiesterase 1 (Homo sapiens), Q9NUW8 | recombinant TDP1, AlphaScreen DNA substrate cleavage | Potency, µM (doses to about 130 µM), usual class: inhibitors | hit rate 0.28% among 350,000 | AID 485290, 2010; further: nearly all actives have a fitted effect of over 40% in size
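E. coli-derived human Tdp1, 1 nM final. Cpd preinc 15 min RT; substrate 15 nM final, 5 min RT; AS bead mix 10 ug/ml final, 10 min RT. Signal loss = tyrosine-FITC cleavage. No-enzyme wells = max signal.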
VDR inh: Inhibitors of the vitamin D receptor (VDR): qHTS. Vitamin D3 receptor (Homo sapiens), P11473. VDR-SRC2-3 peptide fluorescence polarization, 2 h. Potency, µM, hits mostly inhibitors. hit rate 0.93% among 400,000. AID 504847, 2011
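The screen uses fluorescence polarization to detect compounds that interfere with recruitment of the SRC2-3 coactivator peptide to VDR; plates are read after 2 h at room temperature.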
DT40 TDP1 CPT: qHTS for Inhibitors of human tyrosyl-DNA phosphodiesterase 1 (TDP1): qHTS in cells in presence of CPT | chicken DT40 Tdp1-/-;hTDP1 cells + 20 nM CPT, ATP luminescence, 48 h | hit rate 12% among 420,000 | Potency, µM (titrated, usually from 46.2 µM), usual class: inhibitors; further: nearly all actives have a fitted effect of over 55% in size
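Cell growth measured by CellTiter-Glo luminescence after a minimum 48 h, 37 C compound exposure with 20 nM CPT in Tdp1-knockout DT40 cells stably expressing hTDP1, seeded 400/well; qHTS titration format.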
PLK1 PBD inh: qHTS for Inhibitors of PLK1-PDB (polo-like kinase 1 - polo-box domain): Primary Screen | Serine/threonine-protein kinase PLK1 (Homo sapiens), P53350 | hit rate 2.8% among 360,000 | Potency, µM, hits mostly inhibitors | Plk1 PBD binding of FITC phosphopeptide, fluorescence polarization; further: series mostly up to about 57 µM; nearly all actives have a fitted effect of over 65% in size
TDP1 cell noCPT: qHTS for Inhibitors of human tyrosyl-DNA phosphodiesterase 1 (TDP1): qHTS in cells in absence of CPT | hit rate 15% among 420,000 | Potency, µM (highest dose often 46.2 µM), most hits filed as inhibitors | DT40 Tdp1-/- hTDP1 cells, no CPT, ATP luminescence, 48 h | AID 686978, 2013; further: nearly all actives have a fitted effect of over 55% in size
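Readout: luminescence from CellTiter-Glo after 30 min in the dark at RT. Cells: DT40 Tdp1-/- with stable hTDP1, 400/well. Exposure: compounds alone, ≥48 hr, 37 °C.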
Numbers stand for hits; 0 = inactive; ? = inconclusive; - = no result shown; [ ] = remark or other dose. Hits are enriched below; roughly 18% of the tested compounds scored in any of these assays. The call rests on the fitted dose curve; in most records, active means well fitted curve in the direction sought with a large enough effect; inconclusive means small, poorly fitted or top-dose-only effect, or another doubt; inactive means no such curve, though single readings can be large; an effect the other way counts as inactive or inconclusive.

SMILES	GCN5L2 inh	TDP1 block	VDR inh	DT40 TDP1 CPT	PLK1 PBD inh	TDP1 cell noCPT
COc1ccc(C(=O)N[C@H](C(=O)Nc2sccc2C(N)=O)C(C)C)cc1	0	0	0	?	0	?
CC(OC(=O)CCc1nc2ccccc2c(=O)[nH]1)C(=O)Nc1cccc(C(F)(F)F)c1 (stereo not given)	0	0	0	0	0	0
CCCCC(O)(CCCC)C(=O)NN(C(=O)c1cccnc1Cl)c1ccccc1	0	-	0	0	0	0
CC(C)(C)OC(=O)N1CCC(c2c(C(=O)NCCN3CCC(Cc4ccccc4)CC3)cnn2-c2ccc(F)cc2)CC1	0	0	0	5.2µM	-	5.2µM
CCN(C(=O)C1CCCN(S(=O)(=O)c2c(C)noc2/C=C/N(C)C)C1)c1cccc(C)c1 (stereo not given)	0	0	0	?	-	?
COc1cc(S(=O)(=O)N2CCOCC2)cc(C(=O)c2nccn2C)c1OC	0	0	0	0	0	0
OCCN1CCN(C2CCC(c3ccc(F)cc3)c3ccc(F)cc32)CC1 (stereo not given)	-	-	0	?	0	8.2µM
Cc1cccc(C)c1NC(=O)C(c1ccccc1)N1CCN(C(=O)c2ccco2)CC1 (stereo not given)	0	0	0	0	0	0
O=C(N/N=C/c1ccc(Cl)cc1)c1cc(-c2cccnc2)nc2ccccc12	0	0	0	?	0	7.31µM
CCCCCCCCCCCCCCCCCCN(CCCCCCCCCCCCCCCCCC)c1ccc(/C=C/c2ccnc3ccccc23)cc1	-	-	-	0	-	0
Cc1ccc(C(=O)/C=C/c2ccccc2)o1	0	0	?	?	0	15µM
O=c1c(-c2ccco2)nc2ccccc2n1C(CCc1ccccc1)c1nc2ccccc2[nH]1 (stereo not given)	-	-	-	?	3µM	?
CCOc1cc(CN2CCN(c3cccc(C(F)(F)F)c3)CC2)ccc1O	0	0	0	16µM	0	16µM
COc1ccc(-c2nc(CSCC(=O)N3CCN(C)CC3)c(C)o2)cc1OC	0	0	0	0	0	0
CCCS(=O)(=O)NC(=O)C1(C)CCCN(C(=O)COc2ccccc2)C1 (stereo not given)	-	-	-	0	0	0
O=S(=O)(c1ccc2c(c1)CCN2)N1CCCCCC1	0	0	0	0	-	0
COc1ccc(CCNC(=O)c2ccc(F)c(S(=O)(=O)N3CCCCC3)c2)cc1	-	-	-	?	0	23µM
Cc1ccc2nc(C)cc(Nc3ccc4c(c3)OCCO4)c2c1	0	0	0	22.4µM	0	12.6µM
Cc1cccc(CNc2ncncc2-c2cccc(NS(C)(=O)=O)c2)c1	0	-	0	0	-	0
CCc1ccc(-c2cc(C(F)(F)F)n3nc(C(=O)Nc4c(C)nn(Cc5ccc(F)cc5)c4C)cc3n2)s1	0	0	0	?	0	23µM
CCOc1ccc(S(=O)(=O)NCC(c2ccco2)S(=O)(=O)c2ccc(C)cc2)cc1 (stereo not given)	0	0	0	?	-	?
COc1ccc(NC(=O)c2cc(S(=O)(=O)Nc3ccc(OC)cc3)cs2)cc1	0	0	0	?	0	29µM
NNc1ccc2nnc(C(F)(F)C(F)(F)C(F)(F)F)n2n1	0	0	0	0	0	0
CCCC(C(=O)NC1CCCC1)N(C(=O)c1snc(C(N)=O)c1N)c1ccc(F)cc1 (stereo not given)	0	0	0	0	0	0
Cc1ccc(Cl)cc1NC(=O)CCCN1C(=O)CCn2nc(-c3cn(C)c4ccccc34)cc21	0	0	0	?	-	?
SMILES	GCN5L2 inh	TDP1 block	VDR inh	DT40 TDP1 CPT	PLK1 PBD inh	TDP1 cell noCPT
CC(COc1ccc(/C=C/c2ccccc2)cc1)[N+](C)(C)C (stereo not given)	?	-	0	4.11µM	0	3.26µM
O=C(Nc1ccc(S(=O)(=O)N2CCCCC2c2cccnc2)cc1)c1ccc(F)cc1 (stereo not given)	0	0	0	23µM	-	18µM
O=C(NCCN1CCc2ccccc2C1)Nc1ccc([N+](=O)[O-])cc1	0	0	?	?	0	23µM
Cc1occc1-c1nnc(SCC(=O)NC2CCCCC2C)o1 (stereo not given)	0	0	0	0	0	0
CCN(CC)C(=O)c1sc2c(c1C)c(=O)n(-c1ccc(OC)cc1OC)c(=O)n2CC(=O)Nc1ccccc1	0	0	0	0	-	0
O=C(c1ccccc1)N1CCn2c1nc1ccccc12	0	0	?	0	27µM	0
Nc1c(C(=O)c2ccc(Cl)cc2)sc2nsc(SCCN3CCOCC3)c12	0	0	0	4.6µM	0	9.2µM
COc1ccccc1Nc1nc(-c2ccccc2O)nc2ccccc12	0	0	0	?	0	?
Cc1cc(C)c(C#N)c(SCC(=O)c2ccc(Cl)cc2Cl)n1	0	0	0	?	0	16µM
CN(C)CCNC(=O)Cn1nc(N2CCN(c3ccccc3)CC2)ccc1=O	0	0	0	0	-	0
O=C1c2ccccc2NC(c2cn[nH]c2-c2ccc(Cl)cc2)N1O (stereo not given)	0	0	0	16µM	0	16µM
CN(C)CCNC(=O)c1ccc2c(c1)N(Cc1ccc(F)cc1)CCS2	0	0	0	26µM	0	16µM
Cc1nn2c(=O)cc(COC(=O)c3cccc(NC(=O)COc4ccc(C)c(C)c4)c3)nc2s1	0	0	0	0	-	0
CC1CCN(C(=O)Nc2ccc3nc(-c4ccco4)c(-c4ccco4)nc3c2)CC1	-	-	?	11µM	-	?
CS(=O)(=O)N(Cc1ccccc1)c1ccc(C(=O)Nc2ccccc2C(=O)O)cc1	0	-	0	0	0	0
CC(C)(C)c1ccc(C(=O)NC2CCN(Cc3ccccc3)CC2)cc1	0	-	0	?	0	18.4µM
O=Cc1cn(-c2ccccc2)nc1-c1cccc([N+](=O)[O-])c1	-	-	-	?	0	?
O=[N+]([O-])c1ccc(CSc2nc3ccccc3[nH]2)cc1	0	0	0	?	0	29µM
COc1ccc(CNCc2cc3c(C(C)(C)C)nn(-c4ccccc4)c3[nH]c2=O)cc1	0	0	0	26µM	0	18µM
CCCN(CCC)C(=O)Cn1c(=O)n(-c2ccccc2)c(=O)c2c3c(sc21)CCCC3	0	0	0	?	-	?
COc1cc(C(=O)NC(=S)N(CCC#N)Cc2cccnc2)cc(OC)c1OC	0	0	0	0	0	?
COC(=O)c1ccccc1NC(=O)NC1CCC(C)CC1 (stereo not given)	0	0	0	0	0	18µM
COc1cc2c(cc1OC)CN(C(=O)c1cc3ccccc3oc1=O)CC2	0	0	0	10µM	0	12µM
COc1ccc(-c2cc(-c3nnc(COC(=O)CC4CC5CCC4C5)o3)c3ccccc3n2)cc1OC (stereo not given)	35µM	0	0	21µM	0	21µM
